Results on 22 molecules are retold here after PubChem BioAssay (NCATS).

Results filed as inconclusive are left out. Entries that show only a call come without a potency. Calls of active or inactive are those of the source. Calls come from the whole dose curve; as a rule, active = well fitted inhibition curve with a large enough effect; inconclusive = small, poorly fitted or top-dose-only effect; inactive = flat fitted curve, though single readings scatter.

Sequence of Calcium and integrin-binding protein 1 (Homo sapiens) (Q99828 whole entry, looked up): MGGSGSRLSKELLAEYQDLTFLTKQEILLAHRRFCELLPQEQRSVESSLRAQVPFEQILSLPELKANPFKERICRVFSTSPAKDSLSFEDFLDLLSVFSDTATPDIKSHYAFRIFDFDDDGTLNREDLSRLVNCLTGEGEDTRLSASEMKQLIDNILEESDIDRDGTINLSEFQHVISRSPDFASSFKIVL

The experiment has as its target Calcium and integrin-binding protein 1 (Homo sapiens) (UniProt Q99828). Description: Primary qHTS for Identification of Calcium Integrin Binding Protein 1 (CIB1) Competitor (AID 1508620).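 Note: GST tagged CIB1 binding a fluorescein labelled alphaIIb integrin peptide tracer; top concentration of the series differs between compounds.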 The following applies: CIB1-GST / FITC-alphaIIb peptide fluorescence polarization; series mostly up to 114 µM. The method in brief: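 Fluorescence polarization competition: CIB1-GST (1 uM final) preincubated with compound 15 min at room temperature, then FITC-labeled alphaIIb peptide (100 nM final) added for another 15 min. Polarization read at Ex 480/Em 540.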
A general note: In qHTS, concentration-response curves come from the screen itself.
For `Cc1csc(CNc2ncnc3ccc(-c4ccoc4)cc23)c1`, the Potency result was “inactive”.

Regarding `COc1ccccc1NS(=O)(=O)c1ccc2c(c1)CCC(=O)N2`, the Potency entry was “inactive”.

Regarding `CNC(=O)C1=C(C)NC(Nc2nc3ccccc3o2)=NC1c1[nH]ncc1Cl` (configuration not stated), the Potency entry is “inactive”.

On to `CCC(CC)C(=O)NCCc1nc2ccccc2n1CCOc1ccc(C)cc1`, for which the Potency result was “inactive”.

Regarding `O=S(=O)(Nc1cnc2ccccc2c1)c1ccc(NCc2ccc(Br)cc2O)cc1`, the Potency entry was “inactive”.

For `O=S(=O)(Nc1cccc2cccnc12)c1ccc(Br)cc1`, the Potency entry was “inactive”.

With `Cc1cc(C)nc(NC(=S)N2CCN(c3ccc(C(=O)O)cc3)CC2)c1`, the Potency result is “inactive”.

With `Cc1ccc(CNc2ccc(N3CCN(C(=O)OC(C)(C)C)CC3=O)cc2)cc1`, the Potency entry was “inactive”.

For the molecule `Cc1cc(-c2nnc3n2CCCCC3)c(C)n1-c1ccccn1`, the Potency result was “inactive”.

Turning to `Cc1ccc(NS(=O)(=O)c2cccc(C(=O)Nc3nc(-c4ccccc4)cs3)c2)cc1`, the Potency result is “inactive”.

Regarding `Cc1cccc2c1NC(=O)/C2=C/c1cc(Cl)c(O)c(Cl)c1`, the Potency entry was “inactive”.

Take `COc1ccccc1-c1ccc(=O)n(CC(=O)NCCc2ccccc2)n1`: the Potency result was “inactive”.

Take `O=C(CNC(=O)c1ccc2n[nH]nc2c1)OC(C(=O)Nc1cc(C(F)(F)F)ccc1Cl)c1ccccc1` (configuration not stated): the Potency entry was “inactive”.

For the molecule `COc1cc(-c2ccc3ncnc(NCc4nc(C)cs4)c3c2)cc(OC)c1OC`, the Potency entry was “inactive”.

As to `O=C1CCCC2=C1[C@@]1(CCC(c3ccccc3)C1)N=C(Nc1nc3ccccc3o1)N2` (some centres not stated), the Potency result is “inactive”.

As for `CCOC(=O)c1ccc(-n2cnc3cc(C(=O)N4CCCCC4)ccc32)cc1`, the Potency entry is “inactive”.

As to `Cc1ccc(NS(=O)(=O)c2cc3c(cc2Br)NC(=O)CO3)cc1C`, the Potency result was “inactive”.

Regarding `Nc1ccc(S(=O)(=O)N2CCN(S(=O)(=O)c3c(F)cccc3F)CC2)cc1`, the Potency entry was “inactive”.

For the molecule `COc1ccc(CNc2ccc(-c3nc4ccccc4[nH]3)cc2)cc1OC`, the Potency entry was “inactive”.

Consider `Cc1cc(-c2ccccc2)nc2c(C(=O)Nc3ccc4c(c3)CCC4)cnn12`, for which the Potency result was “inactive”.

For `COc1cccc(C2N=C(Nc3nc4ccccc4o3)NC3=C2C(=O)CCC3)c1` (configuration not stated), the Potency entry is “inactive”.

With `CN(CCc1ccco1)c1ncnc2ccc(-c3ccc4c(c3)OCO4)cc12`, the Potency result is “inactive”.
